Some targets named below: NUP54; ODF3L1; OLIG1; OLFML2A; OMD; OPRK1; OTOL1; OTOP1; OTOP2; OSR1; OTP.
What all share (test): pooled miR-30 sensor sort-seq; sequence = guide strand
Common to all, as to conditions: shRNA
Also: reference of the scale not given here.

The sequence TAATGTAGTTTGCTGCTGCTGC had a sensor-assay potency score (higher = more potent) with NUP54 of 0.262.

In the assay with ODF3L1, TTGAACATGGAGATGTCATGAT returned a sensor-assay potency score (higher = more potent) of 0.585.

TTGAGGTCCATCACTCTGTATG registered a sensor-assay potency score (higher = more potent) with ODF3L1 of -1.32.

The sequence TCGGCTACTACCAACAACCAAA had a sensor-assay potency score (higher = more potent) with OLIG1 of -1.38.

Take TTGTAGTCGATCTGGGTGGTGT: the sensor-assay potency score (higher = more potent) with OLFML2A is -0.246.

On to TTTGTTGTGTCCAACACTGAGT, for which, in the assay with OMD, the sensor-assay potency score (higher = more potent) is -0.557.

With TTACTATCTTGCACAGCACATC, the sensor-assay potency score (higher = more potent) with OPRK1 was -1.6.

In turn, TTGCTTTCTAAGAAACCCCCAG displayed a sensor-assay potency score (higher = more potent) in the assay with OLIG1 of -0.585.

TTTCGGACTCTGCTAGTGCTCT returned a sensor-assay potency score (higher = more potent) with OPRK1 of -0.953.

In turn, TATCGGATGATCACGAACATGA registered a sensor-assay potency score (higher = more potent) with OPRK1 of -0.746.

Take TTCATTGTAACCAAGAAGGAGT: the sensor-assay potency score (higher = more potent) in the assay with OMD was -0.273.

TTTAAGAGCGAAAACTCTCTGC: the sensor-assay potency score (higher = more potent) with OLIG1 is -0.0663.

Sequence TAGCTGGAGAGAGCAGCTGTGC registered a sensor-assay potency score (higher = more potent) with OPRK1 of -1.45.

For ATCACGAACATGACCAGCGAGT, the sensor-assay potency score (higher = more potent) with OPRK1 was -1.24.

In the case of TTAGTTGTATTGTTTGACCATT, the sensor-assay potency score (higher = more potent) with OMD was -0.906.

As for TTGTAGTAGATTTGGAAGCTTA, the sensor-assay potency score (higher = more potent) with OMD is -0.257.

TAGTAAATCGGGAACACTGGAT registered a sensor-assay potency score (higher = more potent) with OLIG1 of -0.186.

For TACAGCTCTCCAAACAGCTGGT, the sensor-assay potency score (higher = more potent) with OLIG1 was -0.013.

TTCATGAAGAGGTCCCACCAGG: the sensor-assay potency score (higher = more potent) with OPRK1 was -0.714.

In turn, TTGTGTGACATTCTTAGAGTAT registered a sensor-assay potency score (higher = more potent) in the assay with OMD of -0.365.

AATAGCTGGAGAGAGCAGCTGT gave a sensor-assay potency score (higher = more potent) with OPRK1 of 0.381.

As for TTGGTTTTCGTTTTTAAGCAAG, in the assay with OLIG1, the sensor-assay potency score (higher = more potent) is -1.05.

For TTTGAGTAAGTTCTAATCCTAT, the sensor-assay potency score (higher = more potent) in the assay with OMD is -0.412.

In turn, TTGGTCATAGTCTTCATCCCAC displayed a sensor-assay potency score (higher = more potent) with OMD of -0.0587.

TTGTAGTAACTAAAGCATCTGC had a sensor-assay potency score (higher = more potent) with OPRK1 of -0.405.

In turn, TTGGTTGCTGTCTTCATCTTTG returned a sensor-assay potency score (higher = more potent) with OPRK1 of -0.766.

In the case of TAGTGCTTCGTTGTTCACCATA, in the assay with OMD, the sensor-assay potency score (higher = more potent) was -1.2.

TTGTAGTAGGTGAAGCCCCGGA yielded a sensor-assay potency score (higher = more potent) with OLFML2A of -0.647.

Consider TAACGTCTGTAACAAATCGAAA, for which, in the assay with OLIG1, the sensor-assay potency score (higher = more potent) is -1.41.

In the assay with OMD, TTTGTCGAAGTATTTTTCGGGT returned a sensor-assay potency score (higher = more potent) of -0.262.

TATCTTGCACAGCACATCCCCA registered a sensor-assay potency score (higher = more potent) with OPRK1 of -0.82.

Consider TTGTAGGGTAGCTTGTACATGT, for which, in the assay with OLFML2A, the sensor-assay potency score (higher = more potent) is -0.494.

As for TACCTATTTTAGTAAATCGGGA, the sensor-assay potency score (higher = more potent) with OLIG1 is -0.985.

Consider TTACCTATTTTAGTAAATCGGG, for which the sensor-assay potency score (higher = more potent) with OLIG1 was -0.775.

In the assay with OPRK1, ATGACATCGACGTCTTCCCTGA had a sensor-assay potency score (higher = more potent) of -0.669.

Regarding TTGTTGATTCTGTACACCGTCA, in the assay with OLIG1, the sensor-assay potency score (higher = more potent) was -0.445.

In the assay with OPRK1, TTGCTGTCTTCATCTTTGTGTA yielded a sensor-assay potency score (higher = more potent) of -0.644.

For TTAAATTCAATTCTGATCTTAT, in the assay with OMD, the sensor-assay potency score (higher = more potent) is -0.256.

In turn, TATTTCATTATTTTGTAGGTAT gave a sensor-assay potency score (higher = more potent) with OMD of 0.614.

As for TTAACGTCTGTAACAAATCGAA, the sensor-assay potency score (higher = more potent) in the assay with OLIG1 was -0.686.

In turn, TATGTAGCTCTTCAACTGCAAG registered a sensor-assay potency score (higher = more potent) with OLIG1 of -1.7.

On to TAACTTTTAAAAATCAGCCTAT, for which, in the assay with OLFML2A, the sensor-assay potency score (higher = more potent) is -0.201.

Take TATAGGTTTTGTGAAGTCGTAA: in the assay with OMD, the sensor-assay potency score (higher = more potent) was -0.621.

Turning to TCTTTTGACACCTCAAGCCAGA, the sensor-assay potency score (higher = more potent) with OTOL1 is -0.531.

TTGCAGAGGAACAAGAAGGCTG gave a sensor-assay potency score (higher = more potent) in the assay with OTOP1 of -0.195.

In the assay with OTOP1, AAGCACAGCAGGTCGCTCTTGC yielded a sensor-assay potency score (higher = more potent) of 0.0599.

For the sequence TTTCTCTGGACTTGAACTGCTT, in the assay with OTOL1, the sensor-assay potency score (higher = more potent) was -0.0808.

As for TTGAGTTGGTGCTTTGACTCAT, the sensor-assay potency score (higher = more potent) with OTOP1 turned out to be 0.454.

For TTGAACTGCATCTTCTGGTGCT, in the assay with OTOP1, the sensor-assay potency score (higher = more potent) amounted to 0.911.

AAGCAGACAATGTTGAAGCTGT: in the assay with OTOP2, the sensor-assay potency score (higher = more potent) was 0.428.

In turn, TAGAACATGATGAGTGCCGACT returned a sensor-assay potency score (higher = more potent) with OTOP1 of -0.938.

In the assay with OTOP2, TAGATGACCAGGGCCTGCCTGG registered a sensor-assay potency score (higher = more potent) of -1.42.

In the case of TCGTCTATCCTGTAAATCCGGA, in the assay with OTOP1, the sensor-assay potency score (higher = more potent) was -0.834.

In the assay with OSR1, AATATATCTGTGGTCTCGCAGG gave a sensor-assay potency score (higher = more potent) of -1.37.

In the case of TTGGTGCACAGATTCATCCACC, in the assay with OTOP2, the sensor-assay potency score (higher = more potent) is -1.03.

In the case of TAGAAGAGGATCCAGAGCGTTG, the sensor-assay potency score (higher = more potent) in the assay with OTOP2 is -1.26.

Take TGTCCCTTGAACACGTCCGTGT: the sensor-assay potency score (higher = more potent) in the assay with OTP was -0.222.

Turning to TTGAACCTCGTAGATGATGAAG, the sensor-assay potency score (higher = more potent) with OTOP2 is -1.6.

TTGGTCATTATAGAGAATCTTT gave a sensor-assay potency score (higher = more potent) with OTOL1 of -0.546.

Take TCCACCTCCACTGTGTTGCTGA: in the assay with OTOP2, the sensor-assay potency score (higher = more potent) is -0.748.

The values are drawn from the OligoGym collection.
